This passage reports growth results from PubChem BioAssay (NCI).

About 83,000 compounds went through this panel and 20% of them were active in at least one assay; those are over-represented in the sample as a whole.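 Each cell line was grown in a 96-well plate and treated with one concentration of compound for 48 hours. Values below 10 were considered active.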 A number with no mark means an inactive call. The source made the active and inactive calls.

In the experiment the test system is MCF7 breast. Put plainly: NCI-60 one-dose screen, 48 h (100 = growth as untreated, 0 = no growth, -100 = all killed). The conditions noted are these: 10 µM unless noted.
In the case of `O=C(Cn1c(-c2ccc([N+](=O)[O-])cc2)nc2ccccc21)NNC(=O)c1cccnc1`, the growth is 25.9%.

Regarding `O=C(Cn1cc(CN2C(=O)c3ccccc3S2(=O)=O)nn1)Nc1nc2ccccc2s1`, the growth was 91.1%.

As to `CCN1CC(=O)N(/N=C2\C(=O)Nc3ccccc32)C1=S`, the growth is 84.1%.

For the compound `O=C1NCCC12CCN(c1c(Cl)cncc1-c1ccc(O)cc1)CC2`, the growth was 95.4%.

For the compound `COP(=O)(OC)C(C)(C)CC(=O)CC(C#N)(C#N)C(C#N)C#N`, the growth was 92.1%.

With `COc1ccc(-c2nc3c(c(-c4ccccc4)nn3-c3ccccc3)c(-c3ccc(N4CCN(C)CC4)cc3)c2C#N)cc1`, the growth is 81%.

Regarding `C#Cc1cccc(Nc2ncnc3ccc(-c4cncc(NS(C)(=O)=O)c4)cc23)c1`, the growth is 10.9%.

For `Cc1ccc(Sc2nnc(/N=C3\C(=O)Nc4ccccc43)s2)cc1`, the growth is 101%.

With `CN(C)c1ccc(/C=C/C(=O)c2ccc(-n3cc(CN4CCN(c5cc6c(cc5F)c(=O)c(C(=O)O)cn6C5CC5)CC4)nn3)cc2)cc1`, the growth is 24.2%.

`CCOC(=O)CSc1ncnc2c1c(-c1ccccc1)c(-c1ccccc1)n2-c1ccc(C)cc1`: the growth was 52.5%.

Consider `O=C(CCCCCCN1CC(=O)N2[C@H](c3cc(Br)cs3)c3[nH]c4ccccc4c3C[C@H]2C1=O)NO`, for which the growth was 33.2%.

With `Cn1c(O)c(C=NCCN=Cc2c(O)n(C)c(=O)n(C)c2=O)c(=O)n(C)c1=O`, the growth is 108%.

Take `C/C(Nc1ccc(Cl)c(Cl)c1)=C1\CCOC1=O`: the growth is 96.1%.

As to `C=C1C(=O)O[C@H]2[C@H]1CC/C(COC(=O)CCSCCC(=O)OC/C1=C/CC[C@@]3(C)O[C@H]3[C@H]3OC(=O)C(=C)[C@@H]3CC1)=C\CC[C@@]1(C)O[C@@H]21`, the growth was 9.43% (active).

On to `Cc1ccc(/C=N/Nc2nc(Nc3ccccc3)nc(-n3nc(C)cc3C)n2)cc1`, for which the growth is 16.4%.

Turning to `O=C(CCc1nnc(Cn2cnc3nc[nH]c3c2=O)o1)c1nc2ncccc2[nH]1`, the growth was 97.2%.

Turning to `O=C1NC(=O)c2c1c1c3ccccc3ccc1c1[nH]c3ccc(Br)cc3c21`, the growth was 9.71% (active).

For the compound `Nc1nc(=S)c2ncn(C3OC(COP(=O)(O)O)C(O)C3O)c2[nH]1` (stereo not given), the growth was 9.34% (active).

For the compound `CC12CCC3c4ccccc4CCC3(CO1)C2` (stereo not given), the growth is 97.1%.

On to `O=Cc1ccc([N+](=O)[O-])s1`, for which the growth was 47%.

On to `CC(C)c1ccc(COCc2cc(CN3CCCC3)c(O)c3ncccc23)cc1`, for which the growth is 7.67% (active).

`COCCNC(=O)c1ccc(-c2nc3ccc4[nH]ncc4c3c3c2CCCC3)cc1`: the growth was 35.9%.

`C/C(=N/O)c1ccc(F)cc1`: the growth was 54.3%.

As to `COc1ccc2nc(NC(=O)CSc3nnc4n3S(=O)(=O)c3ccccc3N4C)sc2c1`, the growth is 96.6%.

Regarding `CN(Cc1ccc(C(F)(F)F)cc1)CC(O)C(=O)Nc1ccc(Cl)cc1` (stereo not given), the growth was -23.4% (active).

Consider `Cc1ccc2c3c(c(=O)[nH]c2c1)C1(C(C#N)=C(N)O3)c2cc(Br)ccc2-c2ccc(Br)cc21`, for which the growth is -42.6% (active).

On to `CC1(C)CC[C@]2(c3nnc(-c4ccncc4)o3)CC[C@H]3C(=CC[C@H]4[C@@]3(C)CC[C@H]3C(C)(C)C(=O)CC[C@]43C)[C@@H]2C1`, for which the growth is 53.5%.

With `C=C(C)[C@@H]1CC[C@]2(C(=O)N3CCN(C)CC3)CC[C@]3(C)[C@H](CC[C@@H]4[C@@]5(C)CC(=C/c6ccncc6)/C(=N/O)C(C)(C)[C@@H]5CC[C@]43C)[C@@H]12`, the growth was 66.8%.

Take `Oc1ccc(CCn2c(O)c(/C=C3\CN=c4ccccc4=N3)sc2=S)cc1`: the growth was 16.7%.

Regarding `CCNC(=O)c1[nH]cc(-c2ccccc2)c1-c1cc(OC)c2c(c1OC)OCO2`, the growth was 101%.

For `C[C@]12C=CC(=O)C=C1CCC1C2[C@@H](O)C[C@@]2(C)C1CC[C@]2(O)C(=O)COC(=O)CCC(=O)O` (stereo not given in full), the growth is 96.5%.

Turning to `C=CCc1c(O)c(C(=O)/C=C/c2ccc(Cl)cc2)c(OC)c2ccoc12`, the growth was 21.4%.

With `COc1cc(-n2cc(-c3cc(O)c(C/C=C(\C)CCC=C(C)C)c(O)c3)nn2)cc2c1O[C@]1(C)CC[C@@H](O)C(C)(C)[C@H]1C2`, the growth was 7.25% (active).

For the compound `O=C(CSc1nc2ccc([N+](=O)[O-])cc2[nH]1)Nc1cccc(C(F)(F)F)c1`, the growth was 15.7%.

Take `COc1ccc(C(=O)Nc2ncc(Cc3ccc(F)cc3)s2)cc1`: the growth is 12.3%.
